The record followed here is PubChem BioAssay (Tox21).

Assay [1] is described as follows: qHTS assay to identify small molecule antagonists of the retinoid acid receptor (RAR) signaling pathway - cell viability counter screen (AID 1159551). Note: nearly all actives have a fitted effect of over 35% in size. In outline:
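Seed C3RL4 cells; next day add compound, then retinol to 1 uM final; incubate 6 h at 37 C; add CellTiter-Glo; read luminescence after 30 min at RT.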
(In qHTS, concentration-response curves come from the screen itself.)

A short description of assay [2]: qHTS assay to identify small molecule antagonists of the retinoic acid receptor (RAR) signaling pathway (AID 1159552; note: nearly all actives have a fitted effect of over 50% in size). In outline: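 Luminescent RARE reporter read-out in C3RL4 cells: 6 hr co-treatment at 37 C of test compounds with retinol at 1 uM final. Cells plated overnight beforehand; luciferase reagent incubated 30 min at room temperature before reading.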

Assay [3] is described as follows: qHTS assay to identify small molecule agonists of the retinoic acid receptor (RAR) signaling pathway (AID 1159553). Note: potency is the fitted concentration of half-maximal effect. The method in brief:
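Activation of retinol signaling was monitored via a RARE luciferase reporter in C3RL4 cells. After 6 hr compound treatment at 37 C, detection reagent was added for 30 min at room temperature before luminescence reading.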

Assay [4] in a line: qHTS assay to identify small molecule antagonists of the estrogen related receptor (ERR) signaling pathway from Tox21 library - cell viability counter screen (AID 1224834). Note: nearly all actives have a fitted effect of over 30% in size. In outline:
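CellTiter-Fluor fluorescence measured; ERR cells; 17.5 h compound incubation at 37 C; 30 min reagent step.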

The target in assay [5] is Luciferin 4-monooxygenase (Photinus pyralis) (UniProt P08659). In words: qHTS assay to identify small molecule inhibitors of firefly luciferase (AID 1224835). For activity change, negative = inhibition: series mostly up to about 120 µM. Note: nearly all actives have a fitted effect of over 25% in size. Note: potency is the fitted concentration of half-maximal effect. In outline:
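Biochemical qHTS: compounds run as interplate titrations against purified firefly enzyme, with D-luciferin and ATP each at its KM concentration. Light output recorded by CCD imaging.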

Assay [6] in a line: qHTS assay to identify small molecule agonists of the constitutive androstane receptor (CAR) signaling pathway - cell viability counter screen (AID 1224836). Note: series mostly up to about 92 µM; nearly all actives have a fitted effect of over 45% in size. In outline:
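Cell viability multiplexed with the CAR agonist screen: CellTiter-Fluor fluorescence after 23 hr at 37 C. HepG2-CYP2B6-hCAR cells got compounds at 15 concentrations with PK11195 at 0.75 uM final.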

A short description of assay [7]: qHTS assay to identify small molecule antagonists of the constitutive androstane receptor (CAR) signaling pathway - cell viability counter screen (AID 1224837). Note: series mostly up to about 92 µM; nearly all actives have a fitted effect of over 45% in size. In outline:
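Using CellTiter-Fluor, viability is scored in HepG2 cells stably carrying hCAR and a 2.2kb CYP2B6 reporter after 23 hr compound exposure across 15 concentrations, with CITCO present at 50 nM.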

The target of assay [8] is Nuclear receptor subfamily 1 group I member 3 (Homo sapiens) (UniProt Q14994). The experiment in a line: qHTS assay to identify small molecule antagonists of the constitutive androstane receptor (CAR) signaling pathway (AID 1224838).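 Note: HepG2 cells stably expressing hCAR with CYP2B6 luciferase reporter stimulated by CITCO; nearly all actives have a fitted effect of over 40% in size.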 The method in brief: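 Reporter luminescence was quantified after 24 h exposure of hCAR/CYP2B6-2.2kb double-stable HepG2 cells to compounds at 15 concentrations in the presence of 50 nM CITCO final.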

Assay [9] has the same target. The experiment in a line: qHTS assay to identify small molecule agonists of the constitutive androstane receptor (CAR) signaling pathway (AID 1224839).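 For activation: HepG2 cells stably carrying human CAR and a CYP2B6 luciferase reporter; series mostly up to about 92 µM.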 Note: nearly all actives have a fitted effect of over 15% in size. Note: potency is the fitted concentration of half-maximal effect. In outline: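 Luminescent ONE-Glo read-out after 24 hr, 37 C exposure of double-stable HepG2-CYP2B6-hCAR reporter cells to a 15-point compound series, in the presence of 0.75 uM PK11195 (final).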
A short description of assay [10]: qHTS assay to identify small molecule antagonists of the estrogen related receptor signaling pathway with the pleiotropic PPARgamma coactivator (PGC) from Tox21 10K library - cell viability counter screen (AID 1224840; active = well fitted cell-killing curve with a large enough effect in the repeat runs, not every such curve was filed as active; note: nearly all actives have a fitted effect of over 40% in size). The method in brief: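 Here the PGC/ERR cells serve as a cytotoxicity control: they are exposed to compounds for 17.5 hours at 37 C, and live-cell signal is quantified using CellTiter-Fluor fluorescence.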

Assay [11] addresses Thyrotropin receptor (Homo sapiens) (UniProt P16473). The experiment in a line: qHTS assay to identify small molecule agonists of the thyroid stimulating hormone receptor (TSHR) signaling pathway (AID 1224843; calls by dose curve; note: nearly all actives have a fitted effect of over 45% in size). The method in brief: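 Steps: seed 800 TSHR-HEK293 cells per well; add test compound and hold 30 min at ambient temperature; dispense cAMP-d2 then anti-cAMP cryptate; incubate 1 h at ambient; measure fluorescence intensity.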

Assay [12] in a line: qHTS assay to identify small molecule agonists of H2AX (AID 1224845; active = well fitted activation curve with a large enough effect in the signal ratio in the repeat runs, not every such curve was filed as active; the % refers to the signal ratio). In outline: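 Wild-type CHO-K1 cells, plated overnight, exposed 3hr at 37C to 15 concentrations (0.76% DMSO final). Lysed, then HTRF anti-pH2AX (S139) cryptate and anti-H2AX-d2 antibodies, 24 hr room temperature; 665/620 nm emission read.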
A short description of assay [13]: qHTS assay to identify small molecule agonists of the hypoxia (HIF-1) signaling pathway (AID 1224846; active = well fitted activation curve with a large enough effect in the signal ratio in the repeat runs, not every such curve was filed as active; the % refers to the signal ratio). The method in brief:
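Hypoxia-pathway activation was scored as increased beta-lactamase from an HRE-controlled reporter in ME-180 cells; plated at 2,000 cells per well with 0.5% dialyzed FBS, they were exposed 17 hrs to compounds and then given CCF4-AM.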

Assay [14] can be described thus: qHTS assay to identify small molecule agonists of H2AX - cell viability counter screen (AID 1224847; calls by dose curve; note: top concentration of the series differs between compounds; nearly all actives have a fitted effect of over 30% in size). The method in brief: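 Counter-screen for viability: CellTiter-Glo ATP luminescence read after 3 h compound treatment (15-point titration, 0.76% DMSO final) of CHO-K1 cells at 37C, with 30 min room-temperature reagent incubation.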
Assay [15] is described as follows: qHTS RealTime-Glo MT Cell Viability Assay in HepG2 cells - 24 hour (AID 1224867). Note: nearly all actives have a fitted effect of over 50% in size. The method in brief: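 Luminescence read-out: viable HepG2 cells reduce a prosubstrate to a NanoLuc substrate, giving a signal proportional to live cell number. Reads taken at 0, 8, 16, 24, 32 and 40 h of compound exposure at 37 C.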
Assay [16] is described as follows: qHTS assay to identify small molecule agonists of the hypoxia (HIF-1) signaling pathway - cell viability counter screen (AID 1224844; calls by dose curve; note: nearly all actives have a fitted effect of over 50% in size). In outline: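 Multiplexed with the HRE beta-lactamase assay, this viability read used CellTiter-Glo luminescence (30 min, RT) on HRE-bla ME-180 cells treated 17 hrs with compounds in 0.5% dialyzed FBS medium.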

The structures appear in SMILES notation. Records with an inconclusive call do not appear. Values without a mark were called inactive. The source made the active and inactive calls. Unless noted, calls come from the whole dose curve; as a rule, active = well fitted curve in the direction sought with a large enough effect in the repeat runs; inconclusive = weak or mixed curves; inactive = no such curve, though single readings can be large; an effect the other way counts as inactive or inconclusive. Non-standard residues stand in square brackets, D forms with d. Residues, ends and D or L forms follow the SMILES beside them. *: point of attachment. Sta = CC(C)C[C@H](N)[C@@H](O)CC(=O)O; Isovaleryl = CC(C)CC(=O)*
% is set by controls: 0 for no effect and ±100 for the full control effect.

Sequence of Thyrotropin receptor (Homo sapiens) (P16473 whole entry, looked up): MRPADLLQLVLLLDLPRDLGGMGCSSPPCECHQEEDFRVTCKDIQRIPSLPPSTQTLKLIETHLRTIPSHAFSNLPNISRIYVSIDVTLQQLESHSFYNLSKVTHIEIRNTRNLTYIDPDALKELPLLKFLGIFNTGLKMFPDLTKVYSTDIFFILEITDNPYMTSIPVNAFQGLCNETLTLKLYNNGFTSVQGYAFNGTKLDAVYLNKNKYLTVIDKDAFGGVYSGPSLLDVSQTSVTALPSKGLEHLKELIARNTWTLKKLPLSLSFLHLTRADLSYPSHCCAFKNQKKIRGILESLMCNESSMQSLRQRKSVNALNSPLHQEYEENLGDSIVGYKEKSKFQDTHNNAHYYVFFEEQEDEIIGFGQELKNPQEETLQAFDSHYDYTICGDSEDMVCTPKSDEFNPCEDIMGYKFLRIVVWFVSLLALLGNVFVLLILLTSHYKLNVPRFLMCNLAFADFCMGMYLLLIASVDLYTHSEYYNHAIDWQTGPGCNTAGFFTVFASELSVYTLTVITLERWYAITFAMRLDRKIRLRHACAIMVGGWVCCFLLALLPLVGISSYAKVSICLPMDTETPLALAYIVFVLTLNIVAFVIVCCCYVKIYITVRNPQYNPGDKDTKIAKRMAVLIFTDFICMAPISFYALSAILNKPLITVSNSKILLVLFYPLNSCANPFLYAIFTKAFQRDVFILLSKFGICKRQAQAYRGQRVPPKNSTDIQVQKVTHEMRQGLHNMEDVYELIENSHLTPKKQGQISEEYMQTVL
Sequence of Nuclear receptor subfamily 1 group I member 3 (Homo sapiens) (Q14994 whole entry, looked up): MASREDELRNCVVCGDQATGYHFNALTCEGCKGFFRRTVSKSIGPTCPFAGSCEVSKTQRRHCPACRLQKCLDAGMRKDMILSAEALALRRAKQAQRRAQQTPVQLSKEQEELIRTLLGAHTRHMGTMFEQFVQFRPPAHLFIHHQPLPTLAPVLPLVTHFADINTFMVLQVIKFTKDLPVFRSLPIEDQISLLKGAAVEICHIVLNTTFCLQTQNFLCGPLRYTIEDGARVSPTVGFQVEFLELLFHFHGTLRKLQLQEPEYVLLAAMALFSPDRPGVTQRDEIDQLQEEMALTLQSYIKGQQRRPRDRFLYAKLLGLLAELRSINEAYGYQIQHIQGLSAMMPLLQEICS
Sequence of Luciferin 4-monooxygenase (Photinus pyralis) (P08659 whole entry, looked up): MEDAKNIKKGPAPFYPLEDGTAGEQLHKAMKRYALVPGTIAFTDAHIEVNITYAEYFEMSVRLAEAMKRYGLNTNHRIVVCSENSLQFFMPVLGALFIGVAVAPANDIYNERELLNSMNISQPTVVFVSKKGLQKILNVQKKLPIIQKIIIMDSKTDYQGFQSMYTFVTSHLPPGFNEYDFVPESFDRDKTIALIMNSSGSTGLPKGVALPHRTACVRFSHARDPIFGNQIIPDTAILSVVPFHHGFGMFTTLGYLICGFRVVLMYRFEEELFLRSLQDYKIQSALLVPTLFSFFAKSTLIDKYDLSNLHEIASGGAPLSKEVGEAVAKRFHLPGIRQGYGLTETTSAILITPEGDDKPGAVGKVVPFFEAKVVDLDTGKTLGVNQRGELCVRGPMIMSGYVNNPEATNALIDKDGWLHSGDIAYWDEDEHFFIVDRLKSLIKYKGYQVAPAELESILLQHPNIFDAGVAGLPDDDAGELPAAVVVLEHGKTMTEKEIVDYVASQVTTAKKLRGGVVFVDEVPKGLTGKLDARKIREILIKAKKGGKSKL

In the case of `CC(=O)OC/C=C(/C)CCC=C(C)C`, the compound was called inactive in assay [1], in assay [2], in [4], in [6], in assay [7] and in assay [8]. Also, the compound was classed as inactive in assay [10], in [12], in assay [13], in assay [14] and in assay [15]. In addition, the Potency result in [3], in assay [5], in assay [9] and in assay [11] was “inactive” throughout.

With `C/C(=N\O)c1ccc(OCC(=O)N2CCCCC2)cc1`, the compound was called inactive in [1], in assay [2], in assay [4], in assay [6], in assay [7] and in assay [8]. Moreover, the compound was classed as inactive in assay [10], in assay [12], in assay [14] and in assay [15]. Besides, the Potency in assay [3] was 3.76 µM (active); in assay [5], 12.3 µM (active); in [9], 4.22 µM (active). Also, in assay [11], the Potency entry is “inactive”.

Consider `Cc1cc(N)no1`, for which the outcome in assay [1], in [2], in assay [4], in [6], in assay [7] and in [8] was inactive. Also, the compound was classed as inactive in assay [10], in assay [16], in assay [12], in assay [14] and in assay [15]. Further, the Potency result in assay [3], in assay [5], in assay [9] and in assay [11] was “inactive” throughout.

As for `C=CCN1CCc2nc(N)sc2CC1`, the compound was called inactive in assay [1], in [2], in assay [4], in assay [6], in [7] and in assay [8]. Besides, the call in [10], in assay [16], in [12], in [14] and in assay [15] was inactive. Besides, the Potency result in assay [3], in assay [5], in assay [9] and in assay [11] was “inactive” in each case.

For the compound `c1cc2ccc3ccc4ccc5cccc6c(c1)c2c3c4c56`, the activity change, negative = cytotoxicity in assay [1] was 4.71% [at 3.27 µM]; in [7], 2.07% [at 3.26 µM]; in [16], -14.1% [at 2.72 µM]; in [15], -0.157% [at 2.72 µM]. Besides, the activity, negative = inhibition in assay [2] is -1.28% [at 3.27 µM]; in assay [8], 27.3% [at 3.26 µM]. The activation in [3] was -0.114% [at 3.75 µM]; in assay [9], 5.04% [at 3.27 µM]; in assay [11], 11.3% [at 3.27 µM]; in assay [13], 6.16% [at 2.67 µM]. The viability change, negative = cytotoxic in assay [4] was 2.9% [at 3.27 µM]; in assay [6], 2.84% [at 3.27 µM]; in assay [10], -0.219% [at 3.27 µM]. The activity change, negative = inhibition in [5] is 1.19% [at 4.07 µM]. In addition, the activation (H2AX phosphorylation) in assay [12] was -2.49% [at 5.45 µM].

For `CC(=O)OC1CCC(C(C)(C)C)CC1` (stereo not given), the compound was classed as inactive in assay [1], in assay [2], in assay [4], in assay [6], in assay [7] and in assay [8]. Moreover, the compound was called inactive in assay [10], in assay [12], in assay [13], in assay [14] and in assay [15]. For the same compound, the Potency result in assay [3], in assay [5], in assay [9] and in assay [11] was “inactive” in each case.

As for `C[C@H]1COc2c(C3(N)CC3)c(F)cc3c(=O)c(C(=O)O)cn1c23`, the compound was called inactive in [1], in assay [2], in assay [4], in assay [6], in assay [7] and in [8]. For the same compound, the result in assay [10], in assay [16], in assay [12], in assay [13] and in assay [15] was inactive. Moreover, the Potency result in assay [3], in [5], in assay [9] and in [11] was “inactive” in each case.

For the compound `CC(C)CC(=O)N[C@H](C(=O)N[C@H](C(=O)N[C@@H](CC(C)C)[C@@H](O)CC(=O)N[C@@H](C)C(=O)N[C@@H](CC(C)C)[C@@H](O)CC(=O)O)C(C)C)C(C)C` (Isovaleryl-VV[Sta]A[Sta]-OH), the result in assay [1], in [2], in assay [4], in [6], in assay [7] and in assay [8] was inactive. Also, the result in [10], in assay [16], in assay [12], in [14] and in assay [15] was inactive. Further, the Potency entry in assay [3], in assay [5], in assay [9] and in assay [11] was “inactive” in each case.

`CCOC(=O)COc1ccc2c(C)c(CCN(CC)CC)c(=O)oc2c1Cl`: the result in assay [1], in assay [2], in [4], in assay [6], in assay [7] and in assay [8] was inactive. Further, the outcome in assay [10], in assay [16], in [12], in assay [13] and in assay [15] was inactive. The Potency result in assay [3], in [5] and in assay [9] was “inactive” throughout.

Turning to `CC1(C)C(=O)C(C)(C)C1=O`, the result in [1], in assay [2], in assay [4], in assay [6], in assay [7] and in assay [8] was inactive. Also, the outcome in [10], in [12], in [13], in assay [14] and in [15] was inactive. In addition, the Potency entry in assay [3], in assay [5] and in [9] was “inactive” in each case.

`CC(C)CC(O)Cc1ccccc1` (stereo not given): the result in assay [1], in assay [2], in assay [4], in [6], in [7] and in assay [8] was inactive. Besides, the compound was classed as inactive in assay [10], in [12], in assay [13] and in [15]. The Potency entry in assay [3], in assay [5], in [9] and in assay [11] was “inactive” each time.

As to `CCCOc1ccc(C(=O)OCCN(CC)CC)cc1N`, the outcome in assay [1], in assay [2], in [4], in assay [6], in assay [7] and in assay [8] was inactive. Besides, the call in [10], in assay [16], in assay [12], in assay [14] and in assay [15] was inactive. In addition, the Potency result in assay [3], in [5], in [9] and in assay [11] was “inactive” each time.

`COC(=O)c1ccccc1Cl`: the call in assay [1], in [2], in assay [4], in assay [6], in [7] and in assay [8] was inactive. For the same compound, the result in assay [10], in assay [16], in [12], in assay [13] and in [15] was inactive. Further, the Potency result in assay [3], in assay [5] and in assay [9] was “inactive” in each case.

For `CCOC(=O)CC`, the result in assay [1], in assay [2], in assay [4], in assay [6], in [7] and in assay [8] was inactive. In addition, the outcome in assay [10], in [16], in [12], in assay [13], in [14] and in assay [15] was inactive. In addition, the Potency entry in assay [3], in assay [5] and in assay [9] was “inactive” throughout.
